Drawing on PMC7862700, “An all-to-all approach to the identification of sequence-specific readers for epigenetic DNA modifications on cytosine”, this text covers binding signal for one sequence.

Experiment in all cases: DAPPL (digital affinity profiling via proximity ligation, sequencing); 10 mM Tris-HCl pH 7.5, 50 mM NaCl, 1 mM DTT, 4% glycerol, room temperature, 30 min; GST-TFs on glutathione beads, 16-mer random dsDNA library, 0.1% formaldehyde crosslink after washing; high values mean tight binding
One assay concerns the target T1, FEV (Homo sapiens, UniProt Q99581 1-238).
T1 sequence: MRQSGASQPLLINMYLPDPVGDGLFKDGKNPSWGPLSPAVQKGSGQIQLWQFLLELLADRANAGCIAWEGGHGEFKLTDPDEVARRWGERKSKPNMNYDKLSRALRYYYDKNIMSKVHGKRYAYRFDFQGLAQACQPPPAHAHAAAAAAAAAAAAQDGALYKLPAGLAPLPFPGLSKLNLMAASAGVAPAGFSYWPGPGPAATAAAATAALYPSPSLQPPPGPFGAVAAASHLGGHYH
Conditions: protein: recombinant; tags: N-terminal GST; dsDNA, one strand shown. The method, boiled down:
(§1)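 Binding signal is each hexamer's read frequency for a factor divided by its frequency in the tag-only sample. The factors were GST-fused human transcription factors from yeast, captured on glutathione beads, DNA-barcoded and pooled with that sample. Pools were incubated with 200 nmole of a random double-stranded 16-mer DNA library in Tris/NaCl/DTT/glycerol buffer at room temperature for 30 min, then washed, crosslinked with 0.1% formaldehyde, proximity-ligated with BsaI/T4 ligase (1 h, 37 °C), PCR-amplified and sequenced on an Illumina NextSeq500.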

A further assay concerns the target ETV5 (Homo sapiens, UniProt P41161 1-510). Conditions: protein: recombinant; tags: N-terminal GST; dsDNA, one strand shown. An outline of the steps: as §1
For the next assay, the target named is HSF1 (Homo sapiens, UniProt Q00613 1-529). Conditions: protein: recombinant; tags: N-terminal GST; chain copies: 3; dsDNA, one strand shown. An outline of the steps: as §1
The target of another assay is T2, SPIC (Homo sapiens, UniProt Q8N5J4 1-248).
T2 sequence: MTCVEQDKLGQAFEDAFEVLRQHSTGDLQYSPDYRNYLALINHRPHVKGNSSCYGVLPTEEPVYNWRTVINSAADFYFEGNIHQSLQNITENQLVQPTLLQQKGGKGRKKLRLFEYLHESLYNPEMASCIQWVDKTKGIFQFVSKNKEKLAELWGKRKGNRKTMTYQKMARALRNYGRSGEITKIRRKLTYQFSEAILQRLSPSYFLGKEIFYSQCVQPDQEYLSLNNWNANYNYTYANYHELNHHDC
Conditions: protein: recombinant; tags: N-terminal GST; dsDNA, one strand shown. An outline of the steps:
as §1

In the next assay the target is ELF4 (Homo sapiens, UniProt Q99607 1-663). Conditions: protein: recombinant; tags: N-terminal GST; dsDNA, one strand shown. An outline of the steps: as §1
Another assay concerns the target T3, ELK4 (Homo sapiens, UniProt P28324-2 1-405).
T3 sequence: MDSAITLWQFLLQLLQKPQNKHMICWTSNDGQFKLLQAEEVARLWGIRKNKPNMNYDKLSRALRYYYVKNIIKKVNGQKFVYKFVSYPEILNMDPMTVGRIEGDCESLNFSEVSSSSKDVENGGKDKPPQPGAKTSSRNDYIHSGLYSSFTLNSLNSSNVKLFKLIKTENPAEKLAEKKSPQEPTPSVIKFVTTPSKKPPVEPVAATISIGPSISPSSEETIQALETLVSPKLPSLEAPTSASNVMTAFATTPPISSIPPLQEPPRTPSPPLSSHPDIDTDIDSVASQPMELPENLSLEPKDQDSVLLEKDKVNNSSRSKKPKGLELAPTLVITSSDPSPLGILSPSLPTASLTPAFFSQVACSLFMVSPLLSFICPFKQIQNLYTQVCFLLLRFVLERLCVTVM
Conditions: protein: recombinant; tags: N-terminal GST; dsDNA, one strand shown. An outline of the steps:
as §1

For the next assay, the target named is T4, ETV2 (Homo sapiens, UniProt O00321 1-342).
T4 sequence: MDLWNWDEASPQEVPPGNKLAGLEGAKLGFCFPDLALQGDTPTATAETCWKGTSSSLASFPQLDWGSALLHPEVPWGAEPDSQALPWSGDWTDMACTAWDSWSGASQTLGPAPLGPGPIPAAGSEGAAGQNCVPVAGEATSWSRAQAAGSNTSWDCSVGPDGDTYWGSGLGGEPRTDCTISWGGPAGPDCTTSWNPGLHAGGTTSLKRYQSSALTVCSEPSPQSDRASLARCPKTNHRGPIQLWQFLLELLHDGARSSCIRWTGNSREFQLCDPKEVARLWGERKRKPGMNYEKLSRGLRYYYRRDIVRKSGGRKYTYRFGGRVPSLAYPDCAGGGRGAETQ
Conditions: protein: recombinant; tags: N-terminal GST; dsDNA, one strand shown. The method, boiled down:
as §1

For the next assay, the target named is T5, ELF3 (Homo sapiens, UniProt P78545 1-371).
T5 sequence: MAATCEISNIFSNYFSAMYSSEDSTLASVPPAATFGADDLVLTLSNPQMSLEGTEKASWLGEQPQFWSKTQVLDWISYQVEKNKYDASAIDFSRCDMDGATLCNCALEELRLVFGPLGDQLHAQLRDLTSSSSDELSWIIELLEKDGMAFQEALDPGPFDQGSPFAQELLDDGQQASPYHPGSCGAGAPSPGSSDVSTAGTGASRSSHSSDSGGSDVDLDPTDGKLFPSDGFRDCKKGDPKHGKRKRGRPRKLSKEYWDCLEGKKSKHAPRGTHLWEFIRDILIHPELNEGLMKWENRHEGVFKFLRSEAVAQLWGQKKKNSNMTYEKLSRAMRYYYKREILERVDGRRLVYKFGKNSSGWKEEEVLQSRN
Conditions: protein: recombinant; tags: N-terminal GST; dsDNA, one strand shown. An outline of the steps:
as §1

A further assay deals with CRX (Homo sapiens, UniProt O43186 1-299). Conditions: protein: recombinant; tags: N-terminal GST; dsDNA, one strand shown. The method, boiled down:
as §1

The target of a further assay is ETV1 (Homo sapiens, UniProt P50549 1-477). Conditions: protein: recombinant; tags: N-terminal GST; dsDNA, one strand shown. An outline of the steps:
as §1

A further assay addresses T6, ERF (Homo sapiens, UniProt P50548 1-548).
T6 sequence: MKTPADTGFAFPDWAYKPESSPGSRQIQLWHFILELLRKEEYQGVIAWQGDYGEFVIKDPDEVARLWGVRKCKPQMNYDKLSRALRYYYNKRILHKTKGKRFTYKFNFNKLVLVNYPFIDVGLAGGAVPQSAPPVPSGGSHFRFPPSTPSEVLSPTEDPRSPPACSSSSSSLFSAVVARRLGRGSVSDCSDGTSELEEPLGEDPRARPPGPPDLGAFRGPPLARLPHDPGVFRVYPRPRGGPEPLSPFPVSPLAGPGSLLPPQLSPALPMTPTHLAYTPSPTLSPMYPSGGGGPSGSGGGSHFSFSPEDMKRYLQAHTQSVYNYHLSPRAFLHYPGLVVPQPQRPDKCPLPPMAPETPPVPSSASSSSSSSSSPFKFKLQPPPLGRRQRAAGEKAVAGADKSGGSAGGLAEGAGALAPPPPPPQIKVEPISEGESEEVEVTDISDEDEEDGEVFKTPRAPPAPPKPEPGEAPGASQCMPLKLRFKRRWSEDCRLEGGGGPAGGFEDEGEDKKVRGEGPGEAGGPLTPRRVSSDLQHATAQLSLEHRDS
Conditions: protein: recombinant; tags: N-terminal GST; dsDNA, one strand shown. The method, boiled down: as §1

In another assay the target is T7, ETV3L (Homo sapiens, UniProt Q6ZN32 1-361).
T7 sequence: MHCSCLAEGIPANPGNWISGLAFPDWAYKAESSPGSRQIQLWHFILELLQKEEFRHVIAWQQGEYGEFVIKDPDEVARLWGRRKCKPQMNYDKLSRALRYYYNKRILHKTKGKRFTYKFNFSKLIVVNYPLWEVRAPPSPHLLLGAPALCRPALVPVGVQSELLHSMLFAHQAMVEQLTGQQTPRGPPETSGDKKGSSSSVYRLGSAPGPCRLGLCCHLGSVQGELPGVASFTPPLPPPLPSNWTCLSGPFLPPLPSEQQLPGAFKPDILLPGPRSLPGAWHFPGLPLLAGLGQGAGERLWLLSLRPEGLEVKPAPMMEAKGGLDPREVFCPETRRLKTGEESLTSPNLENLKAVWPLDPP
Conditions: protein: recombinant; tags: N-terminal GST; dsDNA, one strand shown. An outline of the steps:
as §1

Another assay deals with T8, ETS2 (Homo sapiens, UniProt P15036 1-469).
T8 sequence: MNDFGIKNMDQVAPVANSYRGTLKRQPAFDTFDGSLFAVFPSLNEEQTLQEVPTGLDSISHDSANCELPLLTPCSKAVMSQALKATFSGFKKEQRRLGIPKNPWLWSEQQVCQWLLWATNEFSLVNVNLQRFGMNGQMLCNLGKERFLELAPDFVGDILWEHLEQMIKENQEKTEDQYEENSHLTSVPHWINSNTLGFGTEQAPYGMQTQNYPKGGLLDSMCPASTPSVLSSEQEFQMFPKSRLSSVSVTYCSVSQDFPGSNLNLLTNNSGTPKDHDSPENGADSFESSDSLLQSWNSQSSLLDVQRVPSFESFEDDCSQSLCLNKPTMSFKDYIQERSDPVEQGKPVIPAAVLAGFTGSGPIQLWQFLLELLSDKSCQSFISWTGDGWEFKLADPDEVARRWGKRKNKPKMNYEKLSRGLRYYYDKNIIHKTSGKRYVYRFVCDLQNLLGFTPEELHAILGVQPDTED
Conditions: protein: recombinant; tags: N-terminal GST; dsDNA, one strand shown. An outline of the steps:
as §1

The next assay addresses T9, SPDEF (Homo sapiens, UniProt O95238 1-335).
T9 sequence: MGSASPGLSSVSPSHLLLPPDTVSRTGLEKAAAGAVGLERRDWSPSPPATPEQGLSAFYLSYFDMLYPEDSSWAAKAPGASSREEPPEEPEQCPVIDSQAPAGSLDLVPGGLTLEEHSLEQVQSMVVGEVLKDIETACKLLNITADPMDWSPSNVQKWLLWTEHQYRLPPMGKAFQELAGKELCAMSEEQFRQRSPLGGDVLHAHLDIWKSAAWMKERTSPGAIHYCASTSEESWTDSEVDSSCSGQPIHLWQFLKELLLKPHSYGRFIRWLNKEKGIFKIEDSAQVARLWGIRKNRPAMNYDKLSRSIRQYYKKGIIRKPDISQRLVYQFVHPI
Conditions: protein: recombinant; tags: N-terminal GST; dsDNA, one strand shown. The method, boiled down: as §1

Another assay concerns the target T10, ETV7 (Homo sapiens, UniProt Q9Y603 1-341).
T10 sequence: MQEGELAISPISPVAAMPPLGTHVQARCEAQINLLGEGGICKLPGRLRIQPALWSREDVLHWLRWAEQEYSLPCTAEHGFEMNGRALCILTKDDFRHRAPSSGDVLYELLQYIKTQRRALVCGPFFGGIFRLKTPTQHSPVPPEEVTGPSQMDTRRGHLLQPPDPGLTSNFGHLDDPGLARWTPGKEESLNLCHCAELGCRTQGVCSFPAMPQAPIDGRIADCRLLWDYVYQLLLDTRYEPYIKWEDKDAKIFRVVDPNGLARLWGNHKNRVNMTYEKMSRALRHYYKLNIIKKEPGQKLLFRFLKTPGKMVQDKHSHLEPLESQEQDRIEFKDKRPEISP
Conditions: protein: recombinant; tags: N-terminal GST; dsDNA, one strand shown. An outline of the steps:
as §1

The target of the next assay is T11, ELF5 (Homo sapiens, UniProt Q9UKW6-2 1-255).
T11 sequence: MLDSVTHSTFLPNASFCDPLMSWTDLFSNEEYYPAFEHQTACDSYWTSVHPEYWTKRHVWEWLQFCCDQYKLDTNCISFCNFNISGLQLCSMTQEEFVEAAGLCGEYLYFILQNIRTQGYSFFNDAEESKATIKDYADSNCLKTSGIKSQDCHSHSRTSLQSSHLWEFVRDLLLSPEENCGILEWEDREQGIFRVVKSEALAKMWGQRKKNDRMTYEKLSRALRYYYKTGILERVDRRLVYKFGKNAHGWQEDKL
Conditions: protein: recombinant; tags: N-terminal GST; dsDNA, one strand shown. The method, boiled down: as §1

The next assay deals with T12, ETV3 (Homo sapiens, UniProt P41162-2 1-143).
T12 sequence: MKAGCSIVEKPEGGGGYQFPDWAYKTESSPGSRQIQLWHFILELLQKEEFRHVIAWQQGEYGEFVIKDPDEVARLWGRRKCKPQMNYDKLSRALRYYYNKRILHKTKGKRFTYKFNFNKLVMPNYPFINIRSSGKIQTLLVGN
Conditions: protein: recombinant; tags: N-terminal GST; dsDNA, one strand shown. An outline of the steps: as §1

The target in the next assay is ETV6 (Homo sapiens, UniProt P41212 1-452). Conditions: protein: recombinant; tags: N-terminal GST; dsDNA, one strand shown. The method, boiled down: as §1
Sequence of ETV6 (P41212 whole entry): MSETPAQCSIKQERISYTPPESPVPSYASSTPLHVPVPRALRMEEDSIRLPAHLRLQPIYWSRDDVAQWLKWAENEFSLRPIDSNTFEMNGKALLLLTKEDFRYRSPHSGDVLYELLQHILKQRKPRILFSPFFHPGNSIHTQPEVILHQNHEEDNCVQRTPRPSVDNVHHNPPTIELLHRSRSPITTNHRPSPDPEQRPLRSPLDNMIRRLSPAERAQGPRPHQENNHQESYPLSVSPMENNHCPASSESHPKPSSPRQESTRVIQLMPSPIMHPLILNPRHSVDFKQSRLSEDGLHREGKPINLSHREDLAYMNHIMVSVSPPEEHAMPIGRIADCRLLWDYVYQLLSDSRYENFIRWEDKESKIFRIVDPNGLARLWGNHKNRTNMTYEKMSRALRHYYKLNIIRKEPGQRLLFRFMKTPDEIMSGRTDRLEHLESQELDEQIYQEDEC

Sequence of ETV5 (P41161 whole entry): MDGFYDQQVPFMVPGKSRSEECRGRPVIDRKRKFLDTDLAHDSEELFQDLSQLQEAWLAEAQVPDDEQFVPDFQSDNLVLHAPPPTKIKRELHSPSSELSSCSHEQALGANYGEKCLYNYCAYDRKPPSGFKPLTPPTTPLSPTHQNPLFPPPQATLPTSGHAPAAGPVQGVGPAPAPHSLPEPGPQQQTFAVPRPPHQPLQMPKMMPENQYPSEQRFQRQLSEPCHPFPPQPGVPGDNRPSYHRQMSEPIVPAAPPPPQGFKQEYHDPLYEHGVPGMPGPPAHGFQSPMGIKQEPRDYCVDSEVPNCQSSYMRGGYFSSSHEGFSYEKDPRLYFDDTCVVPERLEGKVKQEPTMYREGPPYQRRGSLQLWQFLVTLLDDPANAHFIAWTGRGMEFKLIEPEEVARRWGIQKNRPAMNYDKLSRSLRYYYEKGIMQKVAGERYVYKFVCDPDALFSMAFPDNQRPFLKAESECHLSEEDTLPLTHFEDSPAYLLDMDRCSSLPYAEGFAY
Sequence of ETV1 (P50549 whole entry): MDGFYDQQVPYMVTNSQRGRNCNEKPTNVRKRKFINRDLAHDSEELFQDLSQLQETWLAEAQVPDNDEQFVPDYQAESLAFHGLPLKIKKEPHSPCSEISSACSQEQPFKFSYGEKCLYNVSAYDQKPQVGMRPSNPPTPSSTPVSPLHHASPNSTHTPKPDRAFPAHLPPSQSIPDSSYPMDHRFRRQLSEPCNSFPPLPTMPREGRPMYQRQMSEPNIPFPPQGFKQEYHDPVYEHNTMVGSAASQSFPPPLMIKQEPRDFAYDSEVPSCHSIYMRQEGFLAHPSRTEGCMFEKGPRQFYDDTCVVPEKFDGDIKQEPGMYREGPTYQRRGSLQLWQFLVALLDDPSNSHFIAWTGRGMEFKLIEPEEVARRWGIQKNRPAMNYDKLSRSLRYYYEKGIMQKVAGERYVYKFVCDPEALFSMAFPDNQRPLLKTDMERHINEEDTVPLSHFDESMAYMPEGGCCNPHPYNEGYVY
Sequence of ELF4 (Q99607 whole entry): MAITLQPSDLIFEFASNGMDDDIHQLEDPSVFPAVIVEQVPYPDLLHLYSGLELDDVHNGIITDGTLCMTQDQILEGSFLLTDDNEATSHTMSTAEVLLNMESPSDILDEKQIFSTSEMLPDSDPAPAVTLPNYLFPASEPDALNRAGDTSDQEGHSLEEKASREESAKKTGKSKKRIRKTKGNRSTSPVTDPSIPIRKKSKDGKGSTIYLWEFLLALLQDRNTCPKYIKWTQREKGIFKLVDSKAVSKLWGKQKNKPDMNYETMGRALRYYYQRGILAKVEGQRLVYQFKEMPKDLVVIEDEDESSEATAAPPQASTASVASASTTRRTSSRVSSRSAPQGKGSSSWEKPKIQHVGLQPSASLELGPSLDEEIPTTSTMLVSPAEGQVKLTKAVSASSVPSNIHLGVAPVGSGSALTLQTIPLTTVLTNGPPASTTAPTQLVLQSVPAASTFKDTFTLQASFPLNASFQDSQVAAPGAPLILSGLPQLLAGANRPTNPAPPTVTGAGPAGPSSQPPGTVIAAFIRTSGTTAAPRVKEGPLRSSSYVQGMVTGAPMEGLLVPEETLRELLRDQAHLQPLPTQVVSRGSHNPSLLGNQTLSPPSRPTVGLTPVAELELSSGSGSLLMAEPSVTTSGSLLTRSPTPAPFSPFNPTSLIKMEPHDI
Sequence of CRX (O43186 whole entry): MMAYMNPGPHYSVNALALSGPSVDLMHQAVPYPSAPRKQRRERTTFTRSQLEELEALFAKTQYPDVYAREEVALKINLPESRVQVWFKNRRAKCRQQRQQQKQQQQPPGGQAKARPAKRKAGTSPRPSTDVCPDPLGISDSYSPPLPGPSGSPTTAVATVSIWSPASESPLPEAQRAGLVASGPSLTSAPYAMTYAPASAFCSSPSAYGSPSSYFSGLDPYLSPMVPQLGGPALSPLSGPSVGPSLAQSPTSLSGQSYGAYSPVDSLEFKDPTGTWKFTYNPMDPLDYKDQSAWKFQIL
Sequence of HSF1 (Q00613 whole entry): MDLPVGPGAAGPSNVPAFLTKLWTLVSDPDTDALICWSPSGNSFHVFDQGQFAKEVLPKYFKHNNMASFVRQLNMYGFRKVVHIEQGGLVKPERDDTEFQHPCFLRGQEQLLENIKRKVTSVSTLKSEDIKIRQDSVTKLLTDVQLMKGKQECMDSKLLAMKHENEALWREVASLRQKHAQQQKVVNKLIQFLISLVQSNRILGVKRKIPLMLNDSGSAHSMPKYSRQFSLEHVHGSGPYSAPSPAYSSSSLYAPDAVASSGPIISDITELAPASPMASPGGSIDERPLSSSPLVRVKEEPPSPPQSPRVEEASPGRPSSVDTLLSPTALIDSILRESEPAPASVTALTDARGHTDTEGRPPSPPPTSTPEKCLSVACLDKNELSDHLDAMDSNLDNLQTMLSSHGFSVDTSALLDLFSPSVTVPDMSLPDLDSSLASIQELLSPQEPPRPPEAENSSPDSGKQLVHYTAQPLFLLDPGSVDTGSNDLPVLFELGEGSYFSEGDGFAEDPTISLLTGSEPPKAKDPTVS

Consider CTTCTC, for which the binding signal is 1.35 fold enrichment (6-mer frequency, TF over GST control) with FEV; 1.27 fold enrichment (6-mer frequency, TF over GST control) with ETV5; 2.19 fold enrichment (6-mer frequency, TF over GST control) with HSF1; 1.55 fold enrichment (6-mer frequency, TF over GST control) with SPIC; 1.39 fold enrichment (6-mer frequency, TF over GST control) in the assay with ELF4; 1.42 fold enrichment (6-mer frequency, TF over GST control) with ELK4. For the same sequence, the binding signal with ETV2 is 1.39 fold enrichment (6-mer frequency, TF over GST control); in the assay with ELF3 it was 1.47 fold enrichment (6-mer frequency, TF over GST control); with CRX, 1.56 fold enrichment (6-mer frequency, TF over GST control); in the assay with ETV1, 1.39 fold enrichment (6-mer frequency, TF over GST control); in the assay with ERF, 1.33 fold enrichment (6-mer frequency, TF over GST control); with ETV3L, 1.39 fold enrichment (6-mer frequency, TF over GST control). Besides, the binding signal with ETS2 is 1.32 fold enrichment (6-mer frequency, TF over GST control); with SPDEF it was 1.33 fold enrichment (6-mer frequency, TF over GST control); in the assay with ETV7, 1.32 fold enrichment (6-mer frequency, TF over GST control); with ELF5, 1.52 fold enrichment (6-mer frequency, TF over GST control); with ETV3 it was 1.31 fold enrichment (6-mer frequency, TF over GST control); in the assay with ETV6, 1.37 fold enrichment (6-mer frequency, TF over GST control).
